In paper PMC7862700, “An all-to-all approach to the identification of sequence-specific readers for epigenetic DNA modifications on cytosine”:

Assays:
Assay in all cases: DAPPL (digital affinity profiling via proximity ligation, sequencing); 10 mM Tris-HCl pH 7.5, 50 mM NaCl, 1 mM DTT, 4% glycerol, room temperature, 30 min; GST-TFs on glutathione beads, 16-mer random dsDNA library, 0.1% formaldehyde crosslink after washing; high values mean tight binding
FLI1 = target: T1, FLI1 (Homo sapiens, UniProt Q01543 1-452); conditions: protein: recombinant; tags: N-terminal GST; dsDNA, one strand shown
T1 sequence: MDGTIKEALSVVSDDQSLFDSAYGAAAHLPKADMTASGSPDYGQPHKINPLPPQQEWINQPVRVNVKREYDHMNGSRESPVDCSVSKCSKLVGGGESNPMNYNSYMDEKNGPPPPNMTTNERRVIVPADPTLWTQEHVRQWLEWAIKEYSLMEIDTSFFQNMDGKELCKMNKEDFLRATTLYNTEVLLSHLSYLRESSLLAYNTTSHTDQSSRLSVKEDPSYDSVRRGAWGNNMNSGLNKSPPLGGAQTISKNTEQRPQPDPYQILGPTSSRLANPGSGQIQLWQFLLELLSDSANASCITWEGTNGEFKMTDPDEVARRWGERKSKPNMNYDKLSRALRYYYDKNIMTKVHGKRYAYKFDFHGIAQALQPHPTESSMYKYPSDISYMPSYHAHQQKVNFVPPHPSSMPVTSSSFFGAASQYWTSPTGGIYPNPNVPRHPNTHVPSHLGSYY
In short: (§1)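 A tag-only sample was pooled with DNA-barcoded human transcription factors that had been expressed in yeast as GST fusions and captured on glutathione beads. The pools were incubated for 30 min at room temperature with 200 nmole of a random double-stranded 16-mer DNA library in Tris/NaCl/DTT/glycerol buffer, then washed, crosslinked with 0.1% formaldehyde, proximity-ligated (BsaI/T4 ligase, 1 h, 37 °C), PCR-amplified and sequenced on an Illumina NextSeq500. Binding signal is each hexamer's read frequency for a factor divided by its frequency for the tag-only sample.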

ELK1 = target: T2, ELK1 (Homo sapiens, UniProt P19419 1-428); conditions: protein: recombinant; tags: N-terminal GST; dsDNA, one strand shown
T2 sequence: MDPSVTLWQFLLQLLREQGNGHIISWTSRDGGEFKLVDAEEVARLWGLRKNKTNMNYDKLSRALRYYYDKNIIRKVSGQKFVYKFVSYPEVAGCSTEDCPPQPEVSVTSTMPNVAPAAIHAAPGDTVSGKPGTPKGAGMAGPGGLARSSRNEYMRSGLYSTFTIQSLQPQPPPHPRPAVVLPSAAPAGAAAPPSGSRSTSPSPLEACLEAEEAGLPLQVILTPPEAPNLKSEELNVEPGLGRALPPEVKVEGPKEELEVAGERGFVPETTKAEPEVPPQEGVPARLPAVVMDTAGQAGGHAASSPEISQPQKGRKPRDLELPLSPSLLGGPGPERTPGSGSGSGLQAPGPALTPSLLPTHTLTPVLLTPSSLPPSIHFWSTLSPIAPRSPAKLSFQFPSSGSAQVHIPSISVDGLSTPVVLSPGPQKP
In short: as §1

GABPA = target: T3, GABPA (Homo sapiens, UniProt Q06546 1-454); conditions: protein: recombinant; tags: N-terminal GST; dsDNA, one strand shown
T3 sequence: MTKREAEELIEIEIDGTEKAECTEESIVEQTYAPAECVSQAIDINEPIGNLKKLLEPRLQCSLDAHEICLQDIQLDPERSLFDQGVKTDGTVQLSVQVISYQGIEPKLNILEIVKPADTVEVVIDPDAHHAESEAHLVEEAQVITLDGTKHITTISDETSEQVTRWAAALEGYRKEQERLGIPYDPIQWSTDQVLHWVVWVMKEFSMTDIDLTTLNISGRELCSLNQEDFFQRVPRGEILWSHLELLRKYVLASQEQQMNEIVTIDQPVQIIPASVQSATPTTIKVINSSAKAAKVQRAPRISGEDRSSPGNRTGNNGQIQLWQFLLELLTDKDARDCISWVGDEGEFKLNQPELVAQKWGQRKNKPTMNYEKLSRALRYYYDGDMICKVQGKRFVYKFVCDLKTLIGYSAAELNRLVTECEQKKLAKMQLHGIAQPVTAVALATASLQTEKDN
In short: as §1

ERG = target: T4, ERG (Homo sapiens, UniProt P11308 1-479); conditions: protein: recombinant; tags: N-terminal GST; dsDNA, one strand shown
T4 sequence: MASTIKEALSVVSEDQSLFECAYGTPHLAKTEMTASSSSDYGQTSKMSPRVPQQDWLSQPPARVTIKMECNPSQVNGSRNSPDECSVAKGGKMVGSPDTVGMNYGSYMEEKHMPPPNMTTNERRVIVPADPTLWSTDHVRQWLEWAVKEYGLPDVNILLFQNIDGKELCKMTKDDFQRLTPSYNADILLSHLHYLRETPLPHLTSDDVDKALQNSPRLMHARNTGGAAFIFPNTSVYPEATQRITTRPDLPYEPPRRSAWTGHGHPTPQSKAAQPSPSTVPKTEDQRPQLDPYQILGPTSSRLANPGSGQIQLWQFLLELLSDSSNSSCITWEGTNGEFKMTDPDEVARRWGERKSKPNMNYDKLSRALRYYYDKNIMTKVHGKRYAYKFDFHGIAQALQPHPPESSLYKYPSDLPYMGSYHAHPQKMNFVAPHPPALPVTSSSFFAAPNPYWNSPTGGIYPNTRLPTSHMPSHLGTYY
In short: as §1

ELF1 = ELF1 (Homo sapiens, UniProt P32519 1-619); conditions: protein: recombinant; tags: N-terminal GST; dsDNA, one strand shown
ELF1, sequence (P32519 whole entry): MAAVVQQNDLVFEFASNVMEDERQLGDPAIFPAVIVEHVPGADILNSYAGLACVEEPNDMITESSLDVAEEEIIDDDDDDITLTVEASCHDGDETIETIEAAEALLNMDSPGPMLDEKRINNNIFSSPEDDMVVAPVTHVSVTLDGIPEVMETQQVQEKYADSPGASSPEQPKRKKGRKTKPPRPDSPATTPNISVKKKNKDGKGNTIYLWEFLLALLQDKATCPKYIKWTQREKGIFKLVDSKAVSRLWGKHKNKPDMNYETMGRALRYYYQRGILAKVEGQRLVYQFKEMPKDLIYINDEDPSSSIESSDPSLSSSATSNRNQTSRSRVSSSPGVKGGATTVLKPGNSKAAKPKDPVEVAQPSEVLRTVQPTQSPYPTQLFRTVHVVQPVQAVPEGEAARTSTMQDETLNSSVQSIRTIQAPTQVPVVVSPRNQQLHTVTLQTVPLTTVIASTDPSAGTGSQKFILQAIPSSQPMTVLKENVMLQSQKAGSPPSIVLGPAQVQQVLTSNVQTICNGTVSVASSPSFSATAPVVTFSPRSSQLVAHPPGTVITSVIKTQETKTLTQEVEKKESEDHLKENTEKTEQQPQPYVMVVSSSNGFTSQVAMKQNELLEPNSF
In short: as §1

EHF = target: T5, EHF (Homo sapiens, UniProt Q9NZC4 1-300); conditions: protein: recombinant; tags: N-terminal GST; dsDNA, one strand shown
T5 sequence: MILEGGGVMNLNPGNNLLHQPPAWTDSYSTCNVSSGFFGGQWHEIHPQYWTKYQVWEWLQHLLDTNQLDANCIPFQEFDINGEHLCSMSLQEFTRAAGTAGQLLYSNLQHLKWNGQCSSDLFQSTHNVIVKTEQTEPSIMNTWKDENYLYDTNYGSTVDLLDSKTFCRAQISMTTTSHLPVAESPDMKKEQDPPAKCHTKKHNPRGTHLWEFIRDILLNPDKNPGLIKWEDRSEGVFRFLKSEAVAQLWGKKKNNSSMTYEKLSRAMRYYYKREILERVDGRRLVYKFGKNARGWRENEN
In short: as §1

SPI1 = SPI1 (Homo sapiens, UniProt P17947 1-270); conditions: protein: recombinant; tags: N-terminal GST; dsDNA, one strand shown
In short: as §1

SPIB = SPIB (Homo sapiens, UniProt Q01892 1-262); conditions: protein: recombinant; tags: N-terminal GST; dsDNA, one strand shown
SPIB, sequence (Q01892 whole entry): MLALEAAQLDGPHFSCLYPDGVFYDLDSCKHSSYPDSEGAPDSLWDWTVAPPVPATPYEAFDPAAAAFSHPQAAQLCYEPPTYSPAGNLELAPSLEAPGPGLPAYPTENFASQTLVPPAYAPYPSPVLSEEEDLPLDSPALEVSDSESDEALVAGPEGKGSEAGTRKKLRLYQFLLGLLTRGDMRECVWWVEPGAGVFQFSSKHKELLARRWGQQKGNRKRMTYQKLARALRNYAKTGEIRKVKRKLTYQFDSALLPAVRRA
In short: as §1

ELK3 = target: T6, ELK3 (Homo sapiens, UniProt P41970 1-407); conditions: protein: recombinant; tags: N-terminal GST; dsDNA, one strand shown
T6 sequence: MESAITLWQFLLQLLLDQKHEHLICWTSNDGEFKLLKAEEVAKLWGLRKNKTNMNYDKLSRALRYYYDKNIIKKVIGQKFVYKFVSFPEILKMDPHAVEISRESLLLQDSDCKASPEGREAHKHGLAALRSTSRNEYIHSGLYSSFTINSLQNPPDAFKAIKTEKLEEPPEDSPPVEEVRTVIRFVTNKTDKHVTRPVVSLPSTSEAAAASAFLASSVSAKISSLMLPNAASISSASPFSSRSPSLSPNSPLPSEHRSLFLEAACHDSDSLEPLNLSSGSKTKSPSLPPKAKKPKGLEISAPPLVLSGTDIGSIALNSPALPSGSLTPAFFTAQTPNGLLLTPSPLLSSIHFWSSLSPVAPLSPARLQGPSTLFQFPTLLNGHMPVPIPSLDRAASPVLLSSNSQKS
In short: as §1

FEV = target: T7, FEV (Homo sapiens, UniProt Q99581 1-238); conditions: protein: recombinant; tags: N-terminal GST; dsDNA, one strand shown
T7 sequence: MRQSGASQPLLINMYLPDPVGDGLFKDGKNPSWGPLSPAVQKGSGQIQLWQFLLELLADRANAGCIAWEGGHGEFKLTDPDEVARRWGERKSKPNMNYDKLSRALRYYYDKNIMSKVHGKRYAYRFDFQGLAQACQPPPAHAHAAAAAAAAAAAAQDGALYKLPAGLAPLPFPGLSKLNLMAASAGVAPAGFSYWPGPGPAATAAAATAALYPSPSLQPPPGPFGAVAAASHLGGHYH
In short: as §1

ETV5 = ETV5 (Homo sapiens, UniProt P41161 1-510); conditions: protein: recombinant; tags: N-terminal GST; dsDNA, one strand shown
ETV5, sequence (P41161 whole entry): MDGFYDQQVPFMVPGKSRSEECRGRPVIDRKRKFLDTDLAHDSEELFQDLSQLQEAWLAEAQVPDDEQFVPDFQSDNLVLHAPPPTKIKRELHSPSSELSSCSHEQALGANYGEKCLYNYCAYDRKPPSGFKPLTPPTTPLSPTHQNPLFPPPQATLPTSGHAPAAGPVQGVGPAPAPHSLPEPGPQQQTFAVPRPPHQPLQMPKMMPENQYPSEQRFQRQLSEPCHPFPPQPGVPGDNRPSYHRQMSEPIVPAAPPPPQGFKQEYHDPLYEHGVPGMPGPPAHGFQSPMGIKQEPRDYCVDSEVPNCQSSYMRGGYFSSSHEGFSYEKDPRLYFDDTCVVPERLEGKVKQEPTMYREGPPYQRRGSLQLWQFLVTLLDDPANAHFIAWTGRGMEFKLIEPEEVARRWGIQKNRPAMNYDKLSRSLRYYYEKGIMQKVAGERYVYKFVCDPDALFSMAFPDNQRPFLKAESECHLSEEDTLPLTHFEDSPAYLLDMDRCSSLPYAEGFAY
In short: as §1

HSF1 = HSF1 (Homo sapiens, UniProt Q00613 1-529); conditions: protein: recombinant; tags: N-terminal GST; chain copies: 3; dsDNA, one strand shown
HSF1, sequence (Q00613 whole entry): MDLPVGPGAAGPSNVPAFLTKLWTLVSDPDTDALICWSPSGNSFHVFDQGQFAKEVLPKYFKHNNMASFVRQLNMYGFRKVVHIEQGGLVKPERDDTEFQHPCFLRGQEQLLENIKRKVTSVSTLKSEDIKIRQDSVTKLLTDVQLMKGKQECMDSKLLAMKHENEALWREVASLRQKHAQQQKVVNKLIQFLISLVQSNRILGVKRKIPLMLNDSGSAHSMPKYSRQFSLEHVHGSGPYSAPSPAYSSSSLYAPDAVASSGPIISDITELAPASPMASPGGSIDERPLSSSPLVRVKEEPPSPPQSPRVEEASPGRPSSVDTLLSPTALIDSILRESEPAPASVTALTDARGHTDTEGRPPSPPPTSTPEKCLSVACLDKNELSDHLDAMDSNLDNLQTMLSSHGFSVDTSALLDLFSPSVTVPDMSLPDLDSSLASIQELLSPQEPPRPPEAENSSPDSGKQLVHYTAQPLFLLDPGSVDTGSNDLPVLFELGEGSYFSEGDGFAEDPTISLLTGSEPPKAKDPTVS
In short: as §1

SPIC = target: T8, SPIC (Homo sapiens, UniProt Q8N5J4 1-248); conditions: protein: recombinant; tags: N-terminal GST; dsDNA, one strand shown
T8 sequence: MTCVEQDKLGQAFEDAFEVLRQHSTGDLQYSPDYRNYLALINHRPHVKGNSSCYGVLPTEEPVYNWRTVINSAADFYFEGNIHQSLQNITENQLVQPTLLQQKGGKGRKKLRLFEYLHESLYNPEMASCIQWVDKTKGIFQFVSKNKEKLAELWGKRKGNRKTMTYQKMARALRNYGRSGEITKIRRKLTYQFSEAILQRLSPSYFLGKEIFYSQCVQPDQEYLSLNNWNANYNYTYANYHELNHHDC
In short: as §1

ELF4 = ELF4 (Homo sapiens, UniProt Q99607 1-663); conditions: protein: recombinant; tags: N-terminal GST; dsDNA, one strand shown
ELF4, sequence (Q99607 whole entry): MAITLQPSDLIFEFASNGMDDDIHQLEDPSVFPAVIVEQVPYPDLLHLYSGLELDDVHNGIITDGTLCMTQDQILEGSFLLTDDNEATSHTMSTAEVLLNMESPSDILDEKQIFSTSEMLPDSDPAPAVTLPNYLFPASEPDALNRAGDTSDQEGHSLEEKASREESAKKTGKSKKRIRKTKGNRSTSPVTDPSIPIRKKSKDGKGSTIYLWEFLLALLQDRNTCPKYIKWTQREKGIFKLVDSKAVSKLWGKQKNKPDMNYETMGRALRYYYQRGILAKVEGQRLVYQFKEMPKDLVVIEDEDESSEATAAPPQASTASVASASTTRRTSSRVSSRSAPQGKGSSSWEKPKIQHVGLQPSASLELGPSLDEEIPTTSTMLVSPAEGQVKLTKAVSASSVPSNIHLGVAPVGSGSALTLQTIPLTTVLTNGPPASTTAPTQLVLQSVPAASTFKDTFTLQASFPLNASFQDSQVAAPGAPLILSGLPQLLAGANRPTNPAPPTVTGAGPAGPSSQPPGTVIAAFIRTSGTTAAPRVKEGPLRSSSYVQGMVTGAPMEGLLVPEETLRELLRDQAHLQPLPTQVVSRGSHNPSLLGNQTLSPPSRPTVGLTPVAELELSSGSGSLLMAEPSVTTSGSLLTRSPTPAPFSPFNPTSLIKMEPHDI
In short: as §1

ELK4 = target: T9, ELK4 (Homo sapiens, UniProt P28324-2 1-405); conditions: protein: recombinant; tags: N-terminal GST; dsDNA, one strand shown
T9 sequence: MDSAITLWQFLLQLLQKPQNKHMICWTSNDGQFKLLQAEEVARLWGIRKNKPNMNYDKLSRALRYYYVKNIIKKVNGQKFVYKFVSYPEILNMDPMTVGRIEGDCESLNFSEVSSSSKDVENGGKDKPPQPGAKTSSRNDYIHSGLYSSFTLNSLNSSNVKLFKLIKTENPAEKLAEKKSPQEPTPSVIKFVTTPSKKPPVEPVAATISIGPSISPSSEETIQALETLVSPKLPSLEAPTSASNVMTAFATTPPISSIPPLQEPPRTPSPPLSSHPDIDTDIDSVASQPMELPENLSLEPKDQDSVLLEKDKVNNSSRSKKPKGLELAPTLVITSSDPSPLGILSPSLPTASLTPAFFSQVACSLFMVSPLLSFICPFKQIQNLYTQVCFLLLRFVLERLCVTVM
In short: as §1

ETV2 = target: T10, ETV2 (Homo sapiens, UniProt O00321 1-342); conditions: protein: recombinant; tags: N-terminal GST; dsDNA, one strand shown
T10 sequence: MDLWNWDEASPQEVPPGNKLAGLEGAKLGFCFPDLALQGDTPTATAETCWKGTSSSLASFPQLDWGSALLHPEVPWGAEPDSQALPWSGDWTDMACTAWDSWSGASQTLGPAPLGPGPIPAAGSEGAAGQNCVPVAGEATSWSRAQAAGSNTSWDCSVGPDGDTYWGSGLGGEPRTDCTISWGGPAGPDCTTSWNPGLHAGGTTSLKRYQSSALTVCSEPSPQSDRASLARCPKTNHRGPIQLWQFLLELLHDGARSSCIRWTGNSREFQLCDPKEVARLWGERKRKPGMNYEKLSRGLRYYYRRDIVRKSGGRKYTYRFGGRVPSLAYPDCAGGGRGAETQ
In short: as §1

ELF3 = target: T11, ELF3 (Homo sapiens, UniProt P78545 1-371); conditions: protein: recombinant; tags: N-terminal GST; dsDNA, one strand shown
T11 sequence: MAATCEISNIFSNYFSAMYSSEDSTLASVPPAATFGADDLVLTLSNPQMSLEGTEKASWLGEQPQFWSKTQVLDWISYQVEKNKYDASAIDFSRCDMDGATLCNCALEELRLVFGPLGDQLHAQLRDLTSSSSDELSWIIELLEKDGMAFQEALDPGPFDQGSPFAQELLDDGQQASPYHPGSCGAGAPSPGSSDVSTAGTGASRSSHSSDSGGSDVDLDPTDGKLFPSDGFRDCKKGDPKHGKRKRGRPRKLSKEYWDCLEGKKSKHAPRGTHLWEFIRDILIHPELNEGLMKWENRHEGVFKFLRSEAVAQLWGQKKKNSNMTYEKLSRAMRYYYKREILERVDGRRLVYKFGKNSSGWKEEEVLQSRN
In short: as §1

CRX = CRX (Homo sapiens, UniProt O43186 1-299); conditions: protein: recombinant; tags: N-terminal GST; dsDNA, one strand shown
CRX, sequence (O43186 whole entry): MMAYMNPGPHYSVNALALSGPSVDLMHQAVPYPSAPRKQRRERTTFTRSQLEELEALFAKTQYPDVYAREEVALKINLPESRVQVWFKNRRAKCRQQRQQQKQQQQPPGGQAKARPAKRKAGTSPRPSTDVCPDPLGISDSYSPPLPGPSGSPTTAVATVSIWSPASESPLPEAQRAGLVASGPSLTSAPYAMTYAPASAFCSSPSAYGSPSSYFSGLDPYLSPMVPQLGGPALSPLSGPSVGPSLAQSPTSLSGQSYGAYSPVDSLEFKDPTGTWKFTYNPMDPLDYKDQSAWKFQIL
In short: as §1

ETV1 = ETV1 (Homo sapiens, UniProt P50549 1-477); conditions: protein: recombinant; tags: N-terminal GST; dsDNA, one strand shown
ETV1, sequence (P50549 whole entry): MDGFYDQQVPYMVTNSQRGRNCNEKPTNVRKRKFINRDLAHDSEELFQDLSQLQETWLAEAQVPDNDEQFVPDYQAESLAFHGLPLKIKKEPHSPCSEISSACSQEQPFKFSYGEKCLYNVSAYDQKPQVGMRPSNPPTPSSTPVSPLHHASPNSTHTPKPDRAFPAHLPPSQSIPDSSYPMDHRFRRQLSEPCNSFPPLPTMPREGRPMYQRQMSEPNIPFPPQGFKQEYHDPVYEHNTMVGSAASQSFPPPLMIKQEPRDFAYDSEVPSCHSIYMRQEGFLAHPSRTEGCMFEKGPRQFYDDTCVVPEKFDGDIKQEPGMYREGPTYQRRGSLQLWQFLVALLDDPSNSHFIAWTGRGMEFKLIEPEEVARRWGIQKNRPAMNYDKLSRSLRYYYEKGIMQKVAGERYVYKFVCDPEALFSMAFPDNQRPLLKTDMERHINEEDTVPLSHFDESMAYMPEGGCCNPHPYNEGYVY
In short: as §1

## AAATGC
FLI1
  binding signal: 1.17 fold enrichment (6-mer frequency, TF over GST control)
ELK1
  binding signal: 1.29 fold enrichment (6-mer frequency, TF over GST control)
GABPA
  binding signal: 1.25 fold enrichment (6-mer frequency, TF over GST control)
ERG
  binding signal: 1.3 fold enrichment (6-mer frequency, TF over GST control)
ELF1
  binding signal: 1.25 fold enrichment (6-mer frequency, TF over GST control)
EHF
  binding signal: 1.25 fold enrichment (6-mer frequency, TF over GST control)
SPI1
  binding signal: 1.48 fold enrichment (6-mer frequency, TF over GST control)
SPIB
  binding signal: 1.18 fold enrichment (6-mer frequency, TF over GST control)
ELK3
  binding signal: 1.18 fold enrichment (6-mer frequency, TF over GST control)
FEV
  binding signal: 1.35 fold enrichment (6-mer frequency, TF over GST control)
ETV5
  binding signal: 1.34 fold enrichment (6-mer frequency, TF over GST control)
HSF1
  binding signal: 1.09 fold enrichment (6-mer frequency, TF over GST control)
SPIC
  binding signal: 1.13 fold enrichment (6-mer frequency, TF over GST control)
ELF4
  binding signal: 1.23 fold enrichment (6-mer frequency, TF over GST control)
ELK4
  binding signal: 1.37 fold enrichment (6-mer frequency, TF over GST control)
ETV2
  binding signal: 1.23 fold enrichment (6-mer frequency, TF over GST control)
ELF3
  binding signal: 1.35 fold enrichment (6-mer frequency, TF over GST control)
CRX
  binding signal: 1.19 fold enrichment (6-mer frequency, TF over GST control)
ETV1
  binding signal: 1.26 fold enrichment (6-mer frequency, TF over GST control)
